TDP1 cell CPT = qHTS for Inhibitors of human tyrosyl-DNA phosphodiesterase 1 (TDP1): qHTS in cells in presence of CPT | AID 686979, 2013 | actives 12% (n = 420,000) | chicken DT40 Tdp1-/-;hTDP1 cells + 20 nM CPT, ATP luminescence, 48 h | Potency, µM (titrated, usually from 46.2 µM), without a hit: at the top dose activity change, negative = growth inhibition, actives largely listed as inhibitors; also: potency is read from the fitted curve at half-maximal effect; nearly all actives have a fitted effect of over 55% in size
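Cell growth measured by CellTiter-Glo luminescence after a minimum 48 h, 37 C compound exposure with 20 nM CPT in Tdp1-knockout DT40 cells stably expressing hTDP1, seeded 400/well; qHTS titration format.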
IL1B secr inh = qHTS for Inhibitors of Inflammasome Signaling: IL-1-beta AlphaLISA Primary Screen; THP-1 LPS/ATP IL-1B secretion, AlphaLISA, 16 h; hits give low values; activity change, % at 57.5 µM; actives 4.7% (n = 360,000); AID 743279, 2014; in the data active = activity change below about -50%; inconclusive = mostly about -30% to -49%
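Secreted IL-1B measured by AlphaLISA bead assay after 16 h compound exposure of THP-1 cells; compounds (final up to 57.5 uM) added 1 h before LPS (250 ng/mL) and ATP (1.25 mM) stimulation; lower signal means less secretion.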
HT1080NT lethal = qHTS for induction of synthetic lethality in tumor cells producing 2HG: qHTS for the HT-1080-NT fibrosarcoma cell line | HT-1080-NT fibrosarcoma viability, CellTiter-Glo ATP luminescence, 48 h | Potency, µM (highest dose often 46.1 µM), without a hit: at the top dose activity, negative = less viability, hits mostly cytotoxic | actives 1.6% (n = 360,000);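 also: NT is the 2HG producing partner of a matched IDH1 knockdown line; potency is read from the fitted curve at half-maximal effect; 0% = DMSO-treated cells and -100% = media-only wells without cells; nearly all actives have a fitted effect of over 55% in size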
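HT-1080-NT fibrosarcoma cells (2HG-overproducing), 750 cells/well in RPMI with 5% FBS, dosed after 2 h and incubated 48 h at 37C. CellTiter-Glo luminescence normalized to DMSO and no-cell wells; concentration-response curves fitted and classed.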
HT1080 IDH1KD tx = qHTS for induction of synthetic lethality in tumor cells producing 2HG: qHTS for the HT-1080-IDH1KD cell line. HT-1080 IDH1 knockdown viability, ATP luminescence, 48 h. Potency, µM (top dose mostly 46.1 µM), inactives show at the top dose activity, negative = toxicity, most hits filed as cytotoxic. actives 2% (n = 360,000). AID 686971, 2013;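 also: potency is read from the fitted curve at half-maximal effect; 0% = DMSO wells and -100% = cell-free medium wells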
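Assay cells: HT-1080 with IDH1 knockdown, 750 per well, RPMI/5% FBS. Exposure: 48 h at 37 °C following 2 h pre-incubation. Read: CellTiter-Glo luminescence; fitted concentration-response, curve class assigned.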
TDP1 cell noCPT = qHTS for Inhibitors of human tyrosyl-DNA phosphodiesterase 1 (TDP1): qHTS in cells in absence of CPT. actives 15% (n = 420,000). DT40 Tdp1-/- hTDP1 cells, no CPT, ATP luminescence, 48 h. Potency, µM (titrated, usually from 46.2 µM), for the others: top-dose activity change, negative = growth inhibition, hits mostly inhibitors; also: potency is read from the fitted curve at half-maximal effect; nearly all actives have a fitted effect of over 55% in size
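Growth kinetics read by CellTiter-Glo luminescence after ≥48 hr at 37 °C. Cells: DT40 Tdp1-/- stably carrying human TDP1, 400 per well, compound exposure in the absence of CPT (DMSO vehicle).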
Numbers without * were called inactive; i = inactive; ? = inconclusive; . = no result shown; [ ] = another dose, or the depositor's remark. Shown are actives, neighbours in structure and some others; about 19% of the full set was active somewhere. Unless noted, calls follow the shape of the dose curve; as a rule, active = well fitted curve in the direction sought with a large enough effect; inconclusive = small, poorly fitted or top-dose-only effect, or another doubt; inactive = no such curve, though single readings can be large; an effect the other way counts as inactive or inconclusive. Unless noted, % is scaled to controls: 0 for no effect and ±100 for the full control effect.

SMILES	TDP1 cell CPT	IL1B secr inh	HT1080NT lethal	HT1080 IDH1KD tx	TDP1 cell noCPT
Cc1ccc(S(=O)(=O)N2CCN(S(=O)(=O)c3c(C)n[nH]c3C)CC2)cc1C	0%	-13	8%	7%	2%
Cc1cc(OCC(=O)N(C)C2CCCCC2)cc(C)c1Cl	?	0	18%	9%	21µM*
O=c1ccc(-c2ccccc2)nn1Cc1ccccc1F	-12%	-62*	-5%	-20%	-19%
Fc1ccc(-c2noc3ncnc(NCCc4ccc(Cl)cc4)c23)cc1	15µM*	.	.	.	10µM*
O=C(Nc1cc(S(=O)(=O)Nc2ccccc2Cl)ccc1O)c1cc2c(s1)CCCC2	-16%	1	0%	2%	-25%
Cc1ccccc1Nc1nc(N)nc(CSc2nc3ccccc3c(=O)n2CCCO)n1	?	-3	?	-20%	18µM*
CC(c1ccc2c(c1)OCO2)n1c(=S)[nH]c2ccccc2c1=O (centres undefined)	?	54	-6%	-8%	?
CC1(C)CC(=O)c2c(O)cc(OCC(=O)NCCc3ccc(S(N)(=O)=O)cc3)cc2O1	-15%	14	-1%	0%	-27%
Cc1ccc(N2CC(C)Cn3c2nc2c3c(=O)n(CC(=O)OCc3ccccc3)c(=O)n2C)cc1C (centres undefined)	11µM*	10	0%	-3%	18µM*
CC(=O)Nc1ccc(S(=O)(=O)Nc2nc3ccccc3nc2Nc2ccc(N)cc2)cc1	3%	9	-8%	3%	-19%
O=C1C(=O)c2ccccc2C([O-])=C1[n+]1ccccc1	-27%	21	-2%	0%	11%
COc1cccc(C(=O)Nc2ccccc2-c2ccccc2)c1	-27%	-21	-4%	-4%	?
COc1ccc(NC(=O)C2Cc3c(-c4ccccc4Oc4ccccc4)ccnc3O2)cc1 (centres undefined)	?	?	0%	-23%	?
O=C(C1CCCC1)N1CCC(CC2CC(c3ccc(Cl)cc3)=NO2)(C(=O)NCC2CCCCC2)CC1 (centres undefined)	-23%	-29	3%	-6%	-21%
COC(=O)c1ccc(CN2CCC(Oc3ccc(C(=O)N4CCCCC4)cc3)CC2)cc1	?	9	4%	0%	?
Cc1c(C(=O)NC2CCCCCC2)sc2ncnc(NCC3CCCO3)c12 (centres undefined)	-4%[9.04 µM]	.	.	.	?
Clc1ccccc1-c1nn2c(Cn3cnc4ccccc43)nnc2s1	?	13	4%	1%	?
O=C(CSc1nncn1-c1cccnc1)Nc1cccc([N+](=O)[O-])c1	2%	-3	6%	4%	-4%
CCCCCn1c(C(C)NC(=O)CCC)nc2ccccc21 (centres undefined)	12µM*	25	-9%	2%	18µM*
CC1(C(=O)NS(=O)(=O)c2cccc(C#N)c2)CCN1C(=O)CCc1ccccc1 (centres undefined)	-3%	63	18%	?	5%
CCOC(=O)C1CCN(c2c(C(=O)c3ccccc3)cnc3ccc(CC)cc23)CC1	?	3	0%	8%	18µM*
COc1cccc(-c2nn(C)c3sc(C(=O)NCCCN(C)Cc4ccccc4)cc23)c1	?	-79*	18µM*	18µM*	16µM*
Nc1nc(SCC(=O)c2c(N)n(Cc3ccccc3)c(=O)[nH]c2=O)n[nH]1	-22%	-3	10%	15%	-24%
C=C1/C(=C\C=C2/CCC[C@]3(C)[C@@H]([C@H](C)OCCC(C)(C)O)CC[C@@H]23)C[C@@H](O)C[C@@H]1O	15µM*	.	.	.	?
